GIRK2 act = activators of NPY4-receptor-primed GIRK2 channels, summary, cell-based, HEK293, thallium flux. HEK293 GIRK2/NPY4 cells, thallium flux fluorescence. activation (% efficacy), % for hits at 37.5 µM. 34,000 tested, under 10 active. AID 1259324, 2017. G protein-activated inward rectifier potassium channel 2 (Homo sapiens), P48051;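 active = primary screen hit, no activity in plain HEK293 cells, and in GIRK2-only cells above 5% efficacy rising with concentration; inactive = the rest, including fluorescent compounds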;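 note: efficacy is normalized control-subtracted fluorescence 15 s after thallium addition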
AMPAR-TARP mod = modulators of GluA2-stargazin AMPA receptor complexes, primary screen, cell-based, membrane potential dye | calls only at 30 µM | Voltage-dependent calcium channel gamma-2 subunit (Mus musculus) + Glutamate receptor 2 … | 40,000 tested, 3.5% active | HEK293 GluA2+stargazin, membrane potential dye (FDSS), glutamate EC50; hits were called plate by plate, in both directions;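 active = any of four per-well response measures lying three or more SD from its plate-wide compound average, in either direction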
Calls only; . = inactive; / = not tested or not shown; + = active, no number. The full list was thinned out, with hits kept by preference.

SMILES	GIRK2 act	AMPAR-TARP mod
c1nc(N2CCNCC2)c2cn[nH]c2n1	.	+
COc1cccc(/C=C2\Oc3cc(OC(=O)N(C)C)ccc3C2=O)c1	/	.
Cc1ccc(S(=O)(=O)N(C)c2ccc(C(=O)N3CCN(C)CC3)cc2)cc1	.	.
CN1C(=O)C(C(=O)O)C2CC1(C)Oc1ccccc12 (configuration not stated)	.	.
COc1ccc(CNC(=O)c2c(N)n(Cc3ccco3)c3nc4ccccc4nc23)cc1	.	.
COc1ccc(/C=C2\Oc3cc(OC(=O)N(C)C)ccc3C2=O)cc1OC	/	+
Cc1ccccc1Nc1nnc(CC(=O)N2CCN(Cc3ccccc3)CC2)s1	.	/
CCOCCCNC(=O)c1c(N)n(Cc2ccc3c(c2)OCO3)c2nc3ccccc3nc12	.	.
COc1ccc(NC2(C#N)CCCCC2)cc1	.	+
